# From publication PMC4336329 (PLoS ONE, 2015)
# Screen size: about 310,000 compounds; about 14,000 (4.5%) showed an effect of 50% or more. The effect is printed as a negative number. The sample as a whole holds a higher share of strong results than the screen did.
# Target: human ether-à-go-go-related gene (hERG) potassium channel (human, UniProt Q12809)
# Test: primary screen, population patch clamp on CHO cells stably expressing hERG; higher = less effect of the substance
# 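Further: peak tail current of the secondary pulse compared with the same well before compound.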
# Sequence of human ether-à-go-go-related gene (hERG) potassium channel (Q12809 whole entry, looked up): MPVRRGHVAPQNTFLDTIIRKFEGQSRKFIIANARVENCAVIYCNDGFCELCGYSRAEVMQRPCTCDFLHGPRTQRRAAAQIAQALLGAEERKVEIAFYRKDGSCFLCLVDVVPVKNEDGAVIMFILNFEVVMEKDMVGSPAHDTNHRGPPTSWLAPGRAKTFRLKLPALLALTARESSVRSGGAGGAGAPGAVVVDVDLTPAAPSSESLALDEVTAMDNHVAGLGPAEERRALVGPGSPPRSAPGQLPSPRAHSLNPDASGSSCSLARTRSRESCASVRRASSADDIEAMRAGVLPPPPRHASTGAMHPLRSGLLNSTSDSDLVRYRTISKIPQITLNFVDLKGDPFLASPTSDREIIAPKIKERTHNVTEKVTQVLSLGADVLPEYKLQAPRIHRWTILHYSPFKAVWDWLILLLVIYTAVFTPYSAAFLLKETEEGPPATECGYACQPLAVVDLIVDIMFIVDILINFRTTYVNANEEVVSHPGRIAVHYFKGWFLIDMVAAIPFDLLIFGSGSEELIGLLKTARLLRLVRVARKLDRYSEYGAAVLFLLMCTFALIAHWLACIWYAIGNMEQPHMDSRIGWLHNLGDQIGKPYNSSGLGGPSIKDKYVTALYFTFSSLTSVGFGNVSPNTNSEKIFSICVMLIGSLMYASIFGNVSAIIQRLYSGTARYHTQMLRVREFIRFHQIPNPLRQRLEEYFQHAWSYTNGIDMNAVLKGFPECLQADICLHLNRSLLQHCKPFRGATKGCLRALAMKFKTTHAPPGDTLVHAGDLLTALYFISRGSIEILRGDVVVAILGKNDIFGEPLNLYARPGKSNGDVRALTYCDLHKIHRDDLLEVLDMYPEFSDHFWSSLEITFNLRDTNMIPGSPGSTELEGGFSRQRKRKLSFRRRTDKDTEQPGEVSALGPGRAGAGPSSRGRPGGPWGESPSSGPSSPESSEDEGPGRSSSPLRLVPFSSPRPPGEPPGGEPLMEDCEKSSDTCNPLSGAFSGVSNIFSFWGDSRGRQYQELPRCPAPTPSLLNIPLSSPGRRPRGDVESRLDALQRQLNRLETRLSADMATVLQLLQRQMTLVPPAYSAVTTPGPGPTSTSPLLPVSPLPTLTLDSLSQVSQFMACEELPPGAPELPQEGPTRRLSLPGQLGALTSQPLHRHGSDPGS
row,SMILES,"hERG current change (%, negative = inhibition) at 10uM [%]"
1,O=C(CCc1ccccc1)Nc1ccncc1,-56.8
2,Cc1c(C(=O)NC2CCN(Cc3ccccc3)C2)oc2c(Cl)cccc12 (centres unmarked),-71.8
3,Cc1cccc(C(=O)N2CCCC(c3nc(-c4ccc(C)o4)no3)C2)c1 (centres unmarked),-27.7
4,COc1ccc(CN2C(=O)[C@H]3Cc4c([nH]c5ccccc45)C(C)(C)N3C2=O)cc1,7
5,COc1ccc(OCc2nnc(SCC(=O)N3CCCc4ccccc43)n2-c2ccc(C)cc2)cc1,-3.12
6,COc1cc(/C=N/NC(=O)NC23CC4CC(CC(C4)C2)C3)ccc1OCC(N)=O,-57
7,c1ccc(CCN2CCC(N3CCN(c4ccccc4)CC3)CC2)cc1,-66.4
8,CCCOc1ccc(N2C(=O)CC(NCCNc3ccc(S(=O)(=O)CC)cc3)C2=O)cc1 (centres unmarked),-59.9
9,Cc1ccc(/C=N/NC(=O)c2cc(-c3cccnc3)nc3ccccc23)cc1,-5.06
10,O=C(N/C(=C\c1cccs1)C(=O)N1CCOCC1)c1ccco1,0.17
11,CCCCCOP(=O)(OCCCCC)C1(NS(=O)(=O)c2ccccc2)C=CC(=O)c2ccccc21 (centres unmarked),9.76
12,CCc1ccc(NC(=O)C2CCN(C(=O)[C@@H]3Cc4ccccc4CN3)CC2)cc1,-59.5
13,Cc1ccc2nc(N3CCN(C=O)CC3)nc(-c3ccccc3)c2c1,-56
14,Cc1n[nH]c(C)c1S(=O)(=O)N1CCCC(C(=O)NCC2COc3ccccc3O2)C1 (centres unmarked),0.365
15,COc1ccc(NC(=O)C2=CC(c3ccc(OC)c(OC)c3)=NS(=O)(=O)N2C)cc1,-4
16,O=C(C[n+]1ccc2ccccc2c1)c1cccc2ccccc12.[Br-],-72.8
17,C=CCn1c(SCC(=O)N2CCOCC2)nc2sc3c(c2c1=O)CCCC3,-53.9
18,c1ccc(-c2ccc(-c3ccncn3)cc2)cc1,23.6
19,CC(C)(C)c1nnc(NS(=O)(=O)c2ccc([N+](=O)[O-])cc2)s1,28.3
20,COc1ccc(-c2ocnc2C(=O)NCc2nn(-c3ccccc3)nc2C)cc1,5.05
21,COc1cccc(O)c1CN1CCC(n2nccc2NC(=O)c2ccc3c(c2)OCO3)CC1,-24
22,COC(=O)c1ccc(C(c2c(N)n(CC(C)C)c(=O)[nH]c2=O)N2CCN(c3ccccc3)CC2)cc1 (centres unmarked),-8.97
23,CC[n+]1c(S(=O)(=O)[O-])ccc2ccc(C)cc21,6.26

row,SMILES,"hERG current change (%, negative = inhibition) at 10uM [%]"
1,CCOC(=O)C1=C(C)OC(N)=C(C#N)C1c1cc(OC)c2c(c1)OCO2 (centres unmarked),-20.6
2,O=C(OCc1cncs1)c1ccccc1Cl,6.6
3,CCOC(=O)C1C(C)N=C2SCC(=O)N2C1c1cccc(Br)c1 (centres unmarked),-12.6
4,CC(NCC1(N2CCOCC2)CCCCC1)C(=O)N1CCc2ccccc21.O=C(O)C(=O)O (centres unmarked),-5.73
5,COc1ccc(CNC(=O)CN(C)Cc2ccc(SC)cc2)cc1,-65.2
6,CCCCN1C(N)=NC[C@@H]1Cc1ccccc1,0.376
7,O=C(COC(=O)CNC(=O)c1ccc(Br)o1)Nc1ccccc1OC(F)F,-51.6
8,Cc1cccc(C)c1NC(=O)CSc1nnc(CCCCCNC(=O)OC(C)(C)C)o1,-17.8
9,O=S(=O)(c1ccc(SCCO)nc1)N1CCOCC1,-2
10,CC(C)(C)c1ccc(SCCc2ccncc2)cc1,3.48
11,CCN(CC)CCCNc1nc(SC)nc2sc3c(c12)CCN(C)C3,11
12,O=C(CCN1C(=O)C2C3C=CC(C3)C2C1=O)Nc1ccccc1 (centres unmarked),21.1
13,COc1cccc(C(=O)Nc2ccc(N3CCN(C(=O)c4cccs4)CC3)cc2)c1,-19.7
14,Cl.OCCCCNCc1cc(Br)ccc1OCc1ccccc1,-61.8
15,O=C(NCC(c1ccco1)N1CCc2ccccc2C1)c1cccc(Br)c1 (centres unmarked),-5.34
16,COc1ccc(/C=N/NC(=O)c2ccc(OC)c(OC)c2)cc1COc1c(F)c(F)c(F)c(F)c1F,5.91
17,CC(=O)Nc1ccc(N2C(=O)CSC2c2ccc([N+](=O)[O-])cc2)cc1 (centres unmarked),-11.3
18,COc1cc2c(c(OC)c1OC)-c1c(cc3c(c1OC)OCO3)C[C@H](C)[C@@](C)(O)C2,28.4
19,CCN1C(=O)c2cccc3c(S(=O)(=O)N(C(=O)c4ccncc4)c4ccc(OC)cc4)ccc1c23,-7.51
20,COc1ccc(N2CCN(CCNC(=O)CCNS(=O)(=O)c3cccs3)CC2)cc1,-24.7
21,CCc1nc2ccccc2n1CCc1ccccc1.Cl,-16.6
22,O=[N+]([O-])c1cc(-c2nc3nc4ccccc4nc3n2CCc2ccccc2)cc([N+](=O)[O-])c1,3.97
23,Cc1c(C(=O)NCCN2CCOCC2)oc2ccc(Br)cc12,-15

row,SMILES,"hERG current change (%, negative = inhibition) at 10uM [%]"
1,O=C(COC(=O)c1ccc(Cl)c(S(=O)(=O)N2CCCC2)c1)NCc1cccs1,-39.8
2,Cc1ccc(C(=O)NCCn2cc(SCC(=O)Nc3nnc(C)s3)c3ccccc32)cc1,-3.05
3,COCCCn1c(=O)c2sccc2n2c(CCCC(=O)N3CCN(c4ccccn4)CC3)nnc12,-2.18
4,Cc1ccc(C)c(N2CCN(S(=O)(=O)c3csc(C(N)=O)c3)CC2)c1,-8.27
5,CCCS(=O)(=O)c1c(S(=O)(=O)CCC)c2cc(-c3ccncc3)ccn2c1C(=O)OC,-50.2
6,CCc1nnc(NC(=O)CN2CCN(Cc3ccc(C)cc3)CC2)s1,-57.6
7,COCCCNC(=O)CNC(=S)N(Cc1ccccc1)Cc1cccnc1,-9.77
8,C=CCn1c(NCCc2ccccc2)nc2c1c(=O)n(C)c(=O)n2C,-1.17
9,C/C(=N/NS(=O)(=O)c1ccc(C)cc1C)c1ccc2c(c1)OCO2,-2.58
10,CCCCNC(=S)N(C)/N=C/c1ccc(F)cc1,-8.72
11,CN(Cc1nc(-c2cccs2)no1)CC1(N2CCOCC2)CCCCC1,-24.2
12,CCOCCCNC(=O)C(c1ccc(OC)cc1)N(Cc1ccc2c(c1)OCO2)C(=O)c1cnccn1 (centres unmarked),8.96
13,O=C(NC1CCCCC1)c1ccc(S(=O)(=O)c2ccccc2Cl)c([N+](=O)[O-])c1,1.94
14,O=C(CCSc1nc(-c2ccco2)cc(C(F)(F)F)n1)NCc1ccccn1,-22.5
15,CCOc1ccc(Cn2nnc(C(=O)NCc3ccc(OC)cc3)c2N)cc1,6.41
16,CC(C)CN1CCN(Cc2cc(F)ccc2-n2cccn2)CC1CCO (centres unmarked),-6.87
17,COc1cccc(NC(=O)C(C)Sc2nnc(C3CC3)n2C2CC2)c1 (centres unmarked),-67
18,Cc1ccc(S(=O)(=O)N2CCN(C(=O)CSc3ccccn3)CC2)c(C)c1,-26.5
19,CCCCOc1ccc(C(=O)NCC(=O)NC(C)CCc2ccccc2)cc1 (centres unmarked),-4.99
20,CC(=O)Nc1nc(C(F)(F)F)cs1,7.96
21,COc1cccc(N2CCN(C(=S)Nc3ccc(F)cc3)CC2)c1,16.1
22,COc1cccc(C(=O)NCCNC(=O)c2cnccn2)c1,19.5
23,CN1CCN(c2nc3c(c(=O)n(C)c(=O)n3C)n2Cc2ccc(Cl)cc2)CC1,-39.5

row,SMILES,"hERG current change (%, negative = inhibition) at 10uM [%]"
1,Fc1ccc(-c2nnn(Cc3nc4ccccc4s3)n2)cc1,-11.2
2,CC1CN(CC(=O)NN=C(c2ccccc2)c2ccccc2)CC(C)O1 (centres unmarked),12.8
3,CCOC(=O)C1CCCCN1S(=O)(=O)c1cc2c(cc1C)NC(=O)CO2 (centres unmarked),-19.8
4,Cc1ccc(C2CC(c3cccs3)=NN2C(=O)CSC2=NCCS2)cc1 (centres unmarked),-2.21
5,CCCCNC(=O)Cn1cnc([N+](=O)[O-])n1,10.8
6,NC(=O)CCn1c(C(=O)c2cc(Cl)c(N)c(Cl)c2)c2ccccc2[n+]1[O-],17.9
7,CCn1c(SCC(=O)N2CCOCC2)nc2sc3c(c2c1=O)CCCC3,-5.19
8,COC(=O)C1=C(c2ccccc2)C[C@@H]2CC[C@H]1N2C(=O)NCc1cccc2ccccc12,-12.2
9,COc1ccc([C@H]2/C=C\CN(C(=O)CC(C)(C)C)[C@@H](C)C(=O)N2Cc2ccc(F)cc2)cc1,-17.4
10,O=C(Oc1ccc(-c2nc(-c3ccccn3)no2)cc1)c1ccccc1,7.73
11,CCN1/C(=C/c2ccc3ccc(C)cc3[n+]2CC)Sc2ccccc21.[I-],-81.1
12,CCN(CC)CCNC(=O)CCc1c(C)nc2c(c(C)nn2-c2ccc(C)cc2)c1C,-55.4
13,O=C(Nc1ccccc1C(=O)N1CCCC1)c1ccc(Cl)cc1Cl,14
14,COc1ccccc1CNC(=O)C1=C(C)C(=O)OC12CCC(C)CC2 (centres unmarked),-2.21
15,O=C(Nc1ccc(Cl)cn1)c1ccccc1F,-1.25
16,O=C(O)CC/C(=N/NC(=O)c1cccs1)c1ccccc1,6.16
17,CCOCCCn1cnc2c(c1=O)c1nc3ccccc3nc1n2-c1ccccc1,-30.6
18,COc1cc(/C=N/NS(=O)(=O)c2ccc3ccccc3c2)ccc1OCCN1CCOCC1,-39.5
19,COc1ccc(C(=O)NC(=S)Nc2cccnc2)cc1[N+](=O)[O-],4.69
20,Cl.O=C(CN1C2=NCCN2c2ccccc21)c1ccco1,-20.7
